Drawing on PubChem BioAssay (NCATS), this text covers Potency for 38 compounds.

Structures are written as SMILES. Results filed as inconclusive are left out. Entries that show only a call come without a potency. Calls of active or inactive are those of the source. Calls follow the shape of the dose curve; as a rule, active = well fitted curve in the direction sought with a large enough effect; inconclusive = small, poorly fitted or top-dose-only effect, or another doubt; inactive = no such curve, though single readings can be large; an effect the other way counts as inactive or inconclusive.
Potency is read from the fitted curve at half-maximal effect.

A short description of one assay: qHTS of pediatric cancer cell lines to identify multiple opportunities for drug repurposing: Primary screen for BT-12 cells (AID 1347101). Also: nearly all actives have a fitted effect of over 25% in size. As to conditions: BT-12 viability, CellTiter-Glo luminescence, 48 h; series mostly up to 57.3 µM. The essentials:
(§1)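 Cells (500-1,000/well) rested 5 h, then received compounds for 48 h; metabolically active cells were measured by CellTiter-Glo luminescence. Final concentrations spanned up to 46 µM (MIPE, 11-point) or 0.59 nM-46 µM (NPC, 8-point) in primary screens, 11-point in follow-ups.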
Consider `CC(=O)O[C@]1(C(C)=O)CC[C@H]2[C@@H]3C=C(C)C4=CC(=O)CC[C@]4(C)[C@@H]3CC[C@@]21C`, for which the Potency is 15.3 µM (active).

For the compound `O=C1CSC(=O)N1C(CCc1ccncc1)COc1ccc(-c2cccc([N+](=O)[O-])c2)cc1` (centres undefined), the Potency was 6.85 µM (active).

Take `C=CC(=O)N1CCc2ccc(-n3c(=O)ccc4cnc5ccc(-c6cnn(C)c6)cc5c43)cc21`: the Potency is 6.11 µM (active).

Take `Cc1cnn(C)c1C(=O)Nc1cc(Nc2ccc3c(C=Cc4ccccn4)n[nH]c3c2)ccc1F`: the Potency was 10.9 µM (active).

With `N#CC(=C(O)c1ccc(Cl)cc1Cl)c1nc2cc(Cl)ccc2c(=O)[nH]1`, the Potency result is “inactive”.

`C[C@@H](NCc1cc2ccccc2[nH]1)c1cccc2ccccc12`: the Potency entry was “inactive”.

Consider `C=C[C@@H]1CN2CCC1C[C@H]2[C@H](O)c1ccnc2ccc(OC)cc12` (some centres undefined), for which the Potency result was “inactive”.

Consider `CCN(CC)Cc1ccc2cc(COC(=O)Nc3ccc(C(=O)NO)cc3)ccc2c1`, for which the Potency is 3.06 µM (active).

Regarding `COc1cc(OC)c(NC(=O)Nc2cc(C)on2)cc1Cl`, the Potency result was “inactive”.

`O=C(O)c1ccc(Nc2ncc3c(n2)-c2ccc(Cl)cc2C(c2c(F)cccc2F)=NC3)cc1`: the Potency entry is “inactive”.

On to `COc1cc(C[C@@H](CO)[C@H](CO)Cc2ccc(O)c(OC)c2)ccc1O`, for which the Potency is 10.9 µM (active).

For the compound `CCCCCCCCCCCCc1ccc(S(=O)(=O)Nc2nncs2)cc1`, the Potency entry was “inactive”.

Regarding `C#Cc1cccc(Nc2ncnc3cc(OCCOC)c(OCCO)cc23)c1`, the Potency was 13.7 µM (active).

For the compound `CCOC(=O)C=C[C@H](C[C@@H]1CCNC1=O)NC(=O)[C@@H](CC(=O)[C@@H](NC(=O)c1cc(C)on1)C(C)C)Cc1ccc(F)cc1`, the Potency entry is “inactive”.

For the compound `CN(C)CCN1C(=O)c2cccc3cc(N)cc(c23)C1=O`, the Potency is 21.7 µM (active).

For the compound `NC(=O)c1ncn([C@@H]2O[C@H](CO)[C@@H](O)[C@@H]2O)c1N`, the Potency result was “inactive”.

In the case of `Oc1cc2c(cc1O)C1c3ccc(O)c(O)c3OCC1(O)C2` (centres undefined), the Potency entry was “inactive”.

In the case of `Nc1ncn([C@@H]2O[C@H](CO)[C@@H](O)[C@@H]2O)c(=O)n1`, the Potency was 5.44 µM (active).

Take `CN(C)c1ccc2cc(C(=O)N[C@@H](CCCN=C(N)CCl)C(=O)NCc3ccccc3)ccc2c1`: the Potency was 24.3 µM (active).

With `C[C@H](O)[C@@H]1C(=O)N2C(C(=O)O)=C(S[C@@H]3CN[C@H](CNS(N)(=O)=O)C3)[C@@H](C)[C@@H]12`, the Potency entry is “inactive”.

Consider `Cc1ccccc1C(=O)Nc1ccc(C(=O)N2CCCC(O)c3cc(Cl)ccc32)c(C)c1` (centres undefined), for which the Potency result was “inactive”.

Another assay in a line: qHTS of pediatric cancer cell lines to identify multiple opportunities for drug repurposing: Primary screen for Rh18 cells (AID 1347102). Also: nearly all actives have a fitted effect of over 65% in size. The note with it: Rh18 rhabdomyosarcoma viability, CellTiter-Glo luminescence, 48 h; series mostly up to 46 µM. A digest of the protocol: as §1
With `CC(=O)O[C@]1(C(C)=O)CC[C@H]2[C@@H]3C=C(C)C4=CC(=O)CC[C@]4(C)[C@@H]3CC[C@@]21C`, the Potency is 13.2 µM (active).

Consider `O=C1CSC(=O)N1C(CCc1ccncc1)COc1ccc(-c2cccc([N+](=O)[O-])c2)cc1` (centres undefined), for which the Potency entry was “inactive”.

With `C=CC(=O)N1CCc2ccc(-n3c(=O)ccc4cnc5ccc(-c6cnn(C)c6)cc5c43)cc21`, the Potency is 8.33 µM (active).

`O=C(O)CCCCCC(=O)NN=C1CCCC1`: the Potency result was “inactive”.

Take `Cc1cncc2cccc(S(=O)(=O)N3CCCN(C(=O)CN)C[C@@H]3C)c12`: the Potency result was “inactive”.

Turning to `N#CC(=C(O)c1ccc(Cl)cc1Cl)c1nc2cc(Cl)ccc2c(=O)[nH]1`, the Potency result is “inactive”.

As to `C[C@@H](NCc1cc2ccccc2[nH]1)c1cccc2ccccc12`, the Potency entry was “inactive”.

Turning to `Cc1cn([C@@H]2O[C@H](CO)[C@@H](O)[C@H]2F)c(=O)[nH]c1=O`, the Potency entry was “inactive”.

Regarding `C=C[C@@H]1CN2CCC1C[C@H]2[C@H](O)c1ccnc2ccc(OC)cc12` (some centres undefined), the Potency entry is “inactive”.

For the compound `C[C@]12CCC(=O)C=C1[C@@H]1CC1[C@H]1[C@H]3[C@@H]4C[C@H]4[C@@]4(CCC(=O)O4)[C@@]3(C)CC[C@H]12` (some centres undefined), the Potency result is “inactive”.

Consider `CCN(CC)Cc1ccc2cc(COC(=O)Nc3ccc(C(=O)NO)cc3)ccc2c1`, for which the Potency is 0.743 µM (active).

As to `COc1cc(OC)c(NC(=O)Nc2cc(C)on2)cc1Cl`, the Potency result is “inactive”.

For `N#CC(=C(N)Sc1ccc(N)cc1)c1ccccc1C(F)(F)F`, the Potency entry is “inactive”.

Take `CCCCCCCCCCCCc1ccc(S(=O)(=O)Nc2nncs2)cc1`: the Potency result is “inactive”.

Regarding `N=c1ccn2c(n1)O[C@H]1[C@@H](O)[C@@H](CO)O[C@H]12`, the Potency result is “inactive”.

Regarding `CCOC(=O)C=C[C@H](C[C@@H]1CCNC1=O)NC(=O)[C@@H](CC(=O)[C@@H](NC(=O)c1cc(C)on1)C(C)C)Cc1ccc(F)cc1`, the Potency entry was “inactive”.

Turning to `Oc1cc2c(cc1O)C1c3ccc(O)c(O)c3OCC1(O)C2` (centres undefined), the Potency entry is “inactive”.

Regarding `CCCc1nc(C(C)(C)O)c(C(=O)O)n1Cc1ccc(-c2ccccc2-c2nn[nH]n2)cc1`, the Potency entry is “inactive”.

Regarding `Cc1ccccc1C(=O)Nc1ccc(C(=O)N2CCCC(O)c3cc(Cl)ccc32)c(C)c1` (centres undefined), the Potency entry is “inactive”.

The next assay in a line: qHTS of pediatric cancer cell lines to identify multiple opportunities for drug repurposing: Primary screen for OHS-50 cells (AID 1347103). Also: nearly all actives have a fitted effect of over 40% in size. The note with it: OHS-50 osteosarcoma viability, CellTiter-Glo luminescence, 48 h; series mostly up to 57.3 µM. A digest of the protocol: as §1
Background: In qHTS, concentration-response curves come from the screen itself.
Regarding `Cn1cc(-c2cnn3c(N)c(Br)c([C@H]4CCCNC4)nc23)cn1`, the Potency was 0.385 µM (active).

On to `N#Cc1c(C2CCNCC2)cc(-c2c(O)cccc2OCC2CC2)nc1N`, for which the Potency was 15.3 µM (active).

As to `CN(CC(=O)N(Cc1ccc(C2CCCCC2)cc1)c1ccc(C(=O)O)c(O)c1)S(=O)(=O)c1c(F)c(F)c(F)c(F)c1F`, the Potency is 21.7 µM (active).

On to `O=C1CSC(=O)N1C(CCc1ccncc1)COc1ccc(-c2cccc([N+](=O)[O-])c2)cc1` (centres undefined), for which the Potency is 4.85 µM (active).

As for `CC(C)c1cnn2c(NCc3ccccc3)cc(NCCCCCCN)nc12`, the Potency was 21.7 µM (active).

As to `O=C(O)CCCCCC(=O)NN=C1CCCC1`, the Potency result is “inactive”.

As for `C#C[C@]1(O)CC[C@@H]2[C@@H]3CCc4cc(O)ccc4[C@H]3CC[C@@]21C`, the Potency was 30.6 µM (active).

`CCOC(=O)N1CCN([N+]([O-])=NOc2ccc([N+](=O)[O-])cc2[N+](=O)[O-])CC1`: the Potency was 13.7 µM (active).

On to `C=Cc1c(C)c2cc3nc(cc4[nH]c(cc5nc(cc1[nH]2)C(C)=C5CCC(=O)O)c(CCC(=O)OC)c4C)[C@@]1(C)C3=CC=C(C(=O)OC)[C@H]1C(=O)OC`, for which the Potency is 0.769 µM (active).

As for `Cc1cnn(C)c1C(=O)Nc1cc(Nc2ccc3c(C=Cc4ccccn4)n[nH]c3c2)ccc1F`, the Potency was 38.5 µM (active).

For the compound `Cc1cncc2cccc(S(=O)(=O)N3CCCN(C(=O)CN)C[C@@H]3C)c12`, the Potency entry is “inactive”.

`N#CC(=C(O)c1ccc(Cl)cc1Cl)c1nc2cc(Cl)ccc2c(=O)[nH]1`: the Potency entry is “inactive”.

Take `CCc1cc(C(C)=NOCc2ccc(C3CCCCC3)c(C(F)(F)F)c2)ccc1CN1CC(C(=O)O)C1`: the Potency is 8.63 µM (active).

`C[C@@H](NCc1cc2ccccc2[nH]1)c1cccc2ccccc12`: the Potency result is “inactive”.

For the compound `Cc1cn([C@@H]2O[C@H](CO)[C@@H](O)[C@H]2F)c(=O)[nH]c1=O`, the Potency result was “inactive”.

With `C[C@]12CCC(=O)C=C1[C@@H]1CC1[C@H]1[C@H]3[C@@H]4C[C@H]4[C@@]4(CCC(=O)O4)[C@@]3(C)CC[C@H]12` (some centres undefined), the Potency is 19.3 µM (active).

On to `CCCNC(=O)[C@H]1O[C@H]1C(=O)N[C@H](C(=O)N1CCC[C@@H]1C(=O)OC)C(C)CC` (some centres undefined), for which the Potency is 17.2 µM (active).

`COc1cc(C[C@@H](CO)[C@H](CO)Cc2ccc(O)c(OC)c2)ccc1O`: the Potency was 9.68 µM (active).

With `Cn1cc(C2=C(c3c4n(c5ccccc35)CCC(CN)C4)C(=O)NC2=O)c2ccccc21` (centres undefined), the Potency was 24.3 µM (active).

For the compound `C#Cc1cccc(Nc2ncnc3cc(OCCOC)c(OCCO)cc23)c1`, the Potency was 3.85 µM (active).

In the case of `N=c1ccn2c(n1)O[C@H]1[C@@H](O)[C@@H](CO)O[C@H]12`, the Potency is 2.73 µM (active).

For `CCOC(=O)C=C[C@H](C[C@@H]1CCNC1=O)NC(=O)[C@@H](CC(=O)[C@@H](NC(=O)c1cc(C)on1)C(C)C)Cc1ccc(F)cc1`, the Potency result is “inactive”.

In the case of `CN(C)CCN1C(=O)c2cccc3cc(N)cc(c23)C1=O`, the Potency was 24.3 µM (active).

Turning to `NC(=O)c1ncn([C@@H]2O[C@H](CO)[C@@H](O)[C@@H]2O)c1N`, the Potency result was “inactive”.

Consider `Nc1ncn([C@@H]2O[C@H](CO)[C@@H](O)[C@@H]2O)c(=O)n1`, for which the Potency is 15.3 µM (active).

As to `CN(C)c1ccc2cc(C(=O)N[C@@H](CCCN=C(N)CCl)C(=O)NCc3ccccc3)ccc2c1`, the Potency is 4.85 µM (active).

Consider `CCCc1nc(C(C)(C)O)c(C(=O)O)n1Cc1ccc(-c2ccccc2-c2nn[nH]n2)cc1`, for which the Potency result was “inactive”.

Turning to `C[C@H](O)[C@@H]1C(=O)N2C(C(=O)O)=C(S[C@@H]3CN[C@H](CNS(N)(=O)=O)C3)[C@@H](C)[C@@H]12`, the Potency result was “inactive”.

For `Cc1ccccc1C(=O)Nc1ccc(C(=O)N2CCCC(O)c3cc(Cl)ccc32)c(C)c1` (centres undefined), the Potency result is “inactive”.
